Read-out in assay [1]: Interleukin-8 (IL8), CXCL8 (gene 3576)
Briefly: BSK_3C_IL8: BioMAP Diversity Plus: 3C Assay for Interleukin-8 (IL8) Biomarker Activity (AID 2283020). The conditions noted are these: primary human endothelial cells (HUVEC); actives raise or lower the signal. An outline of the steps: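 HUVEC, 3C stimulation; 24 h compound exposure; IL-8 read by ELISA; gain or loss of signal fitted relative to DMSO control.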

Read-out in assay [2]: Monokine induced gamma interferon (MIG), CXCL9 (gene 4283)
Briefly: BSK_3C_MIG: BioMAP Diversity Plus: 3C Assay for Monokine induced gamma interferon (MIG) Biomarker Activity (AID 2283021). The note with it: primary human endothelial cells (HUVEC); actives raise or lower the signal. An outline of the steps:
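HUVEC, 3C system; 24 h chemical exposure; MIG by ELISA; bidirectional fit vs DMSO baseline.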

In assay [3] the target is human Vitamin D Receptor (VDR), VDR (gene 7421) (UniProt P11473). Briefly: ATG_VDR_TRANS: Attagene TRANS-FACTORIAL HepG2 Assay for human Vitamin D Receptor (VDR) (AID 2283022; active means hit-call score of the fitted dose curve at least 0.9, where 1 is the maximum). An outline of the steps:
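Transactivation by an exogenous VDR-Gal4 chimera in transiently transfected HepG2 cells was measured as reporter transcript level 24 hours after chemical treatment. RT-PCR products were analysed by capillary electrophoresis and fitted in the positive direction relative to DMSO.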

A short description of assay [4]: BSK_3C_SRB: Viability Assessment in the BioMAP Diversity Plus: 3C Assay (AID 2283023).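 Further: fitted both ways against DMSO so a hit may be signal rise or drop.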 The conditions noted are these: primary human endothelial cells (HUVEC). In a few lines: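 Cytotoxicity readout in parallel HUVEC 3C cultures: after 24 h compound exposure, cells fixed with 10% TCA, stained with 0.1% SRB and read at 560 nm. Gain or loss relative to DMSO fitted.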

Read-out in assay [5]: Matrix Metallopeptidase 1 (MMP1), MMP1 (gene 4312)
Briefly: BSK_BE3C_MMP1: BioMAP Diversity Plus: BE3C Assay for Matrix Metallopeptidase 1 (MMP1) Biomarker Activity (AID 2283024). The conditions noted are these: primary human bronchial epithelial cells; actives raise or lower the signal. An outline of the steps: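 ELISA read-out of MMP1 in human lung bronchial epithelial primary cultures, 24 h post-dose; bidirectional curve fit vs DMSO baseline, gain or loss of signal scored.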

Read-out in assay [6]: Pselectin, SELP (gene 6403)
Briefly: BSK_4H_Pselectin: BioMAP Diversity Plus: 4H Assay for Pselectin Biomarker Activity (AID 2283026). The note with it: primary human endothelial cells (HUVEC); actives raise or lower the signal. In a few lines: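 HUVEC, 24 h chemical exposure; P-selectin read by ELISA. Bidirectional curve fit vs DMSO baseline; gain or loss of signal scored.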

A short description of assay [7]: BSK_4H_SRB: Viability Assessment in the BioMAP Diversity Plus: 4H Assay (AID 2283027).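 Further: cells exposed to compound for 24 h before staining.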 The conditions noted are these: primary human endothelial cells (HUVEC). In a few lines: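 Cytotoxicity readout: sulforhodamine B (0.1%) staining of total protein after 10% TCA fixation, measured at 560 nm in human umbilical vein endothelium at 24 h. DMSO set the baseline; fitting was bidirectional.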

The nature of assay [8]: BSK_BE3C_SRB: Viability Assessment in the BioMAP Diversity Plus: BE3C Assay (AID 2283028).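 Further: measured 24 h after chemical dosing.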 The note with it: primary human bronchial epithelial cells. In a few lines:
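Cytotoxicity read-out: SRB (0.1%) staining of TCA-fixed (10%) human lung bronchial epithelial cells, absorbance 560 nm, 24 h post-dosing. Curves fitted both directions relative to DMSO.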

Read-out in assay [9]: Thrombomodulin, THBD (gene 7056)
Briefly: BSK_3C_Thrombomodulin: BioMAP Diversity Plus: 3C Assay for Thrombomodulin Biomarker Activity (AID 2283029). The note with it: primary human endothelial cells (HUVEC); actives raise or lower the signal. In a few lines:
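HUVEC, 3C conditions; compound 24 h; thrombomodulin by ELISA; bidirectional curve fit vs DMSO baseline; parallel SRB total-protein staining for cytotoxicity.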

Read-out in assay [10]: Urokinase-type plasminogen activator receptor (uPAR), PLAUR (gene 5329)
Briefly: BSK_4H_uPAR: BioMAP Diversity Plus: 4H Assay for Urokinase-type plasminogen activator receptor (uPAR) Biomarker Activity (AID 2283030). The note with it: primary human endothelial cells (HUVEC); actives raise or lower the signal. In a few lines:
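uPAR level read by ELISA on HUVEC cultures (BioMAP 4H) 24 h post-dosing, analyzed for gain or loss relative to DMSO. Parallel SRB staining assessed overt cytotoxicity.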

Read-out in assay [11]: Vascular endothelial growth factor receptor 2 (Homo sapiens) (UniProt P35968)
Briefly: BSK_4H_VEGFRII: BioMAP Diversity Plus: 4H Assay for Vascular endothelial growth factor receptor 2 (VEGFR2) Biomarker Activity (AID 2283031). The note with it: primary human endothelial cells (HUVEC); actives raise or lower the signal. An outline of the steps:
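Measured by ELISA after 24 h of compound treatment: VEGFR2 on primary human umbilical vein endothelial cells, fitted in both directions relative to DMSO. Parallel cultures received SRB staining (560 nm) for overt cytotoxicity.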

Read-out in assay [12]: Human Leukocyte Antigen - DR isotype (HLADR), HLA-DRA (gene 3122)
Briefly: BSK_BE3C_HLADR: BioMAP Diversity Plus: BE3C Assay for Human Leukocyte Antigen - DR isotype (HLADR) Biomarker Activity (AID 2283032). The conditions noted are these: primary human bronchial epithelial cells; actives raise or lower the signal. In a few lines:
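Primary human bronchial epithelial cells (BE3C); 24 h chemical exposure; HLA-DR by ELISA; bidirectional curve fit vs DMSO baseline.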

Read-out in assay [13]: Vascular cell adhesion molecule 1 (VCAM1), VCAM1 (gene 7412)
Briefly: BSK_4H_VCAM1: BioMAP Diversity Plus: 4H Assay for Vascular cell adhesion molecule 1 (VCAM1) Biomarker Activity (AID 2283033).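 Further: cell-surface VCAM-1 protein measured by ELISA.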 The note with it: primary human endothelial cells (HUVEC); actives raise or lower the signal. An outline of the steps: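 HUVEC, 24 h post-dose; VCAM-1 by ELISA. Bidirectional curve fit vs DMSO baseline. Parallel SRB total-protein stain (0.1% SRB after 10% TCA fixation, 560 nm) for cytotoxicity.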

Read-out in assay [14]: Interferon-gamma inducible Protein 10 (IP10), CXCL10 (gene 3627)
Briefly: BSK_BE3C_IP10: BioMAP Diversity Plus: BE3C Assay for Interferon-gamma inducible Protein 10 (IP10) Biomarker Activity (AID 2283034). The note with it: primary human bronchial epithelial cells; actives raise or lower the signal. An outline of the steps:
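ELISA readout of IP-10 in BE3C system: primary human bronchial epithelial cells, 24 h post-dosing; bidirectional curve fit vs DMSO baseline.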

Read-out in assay [15]: Monokine induced gamma interferon (MIG), CXCL9 (gene 4283)
Briefly: BSK_BE3C_MIG: BioMAP Diversity Plus: BE3C Assay for Monokine induced gamma interferon (MIG) Biomarker Activity (AID 2283035).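 Further: MIG protein measured by ELISA in BE3C cultures after 24 h of dosing.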 The conditions noted are these: primary human bronchial epithelial cells; actives raise or lower the signal. In a few lines:
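hu bronchial epithelial 1° cells, 24 h cpd; MIG by ELISA; bidirectional fit, DMSO = baseline.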

Read-out in assay [16]: Plasminogen activator inhibitor-1 (PAI1), SERPINE1 (gene 5054)
Briefly: BSK_BE3C_PAI1: BioMAP Diversity Plus: BE3C Assay for Plasminogen activator inhibitor-1 (PAI1) Biomarker Activity (AID 2283037). The conditions noted are these: primary human bronchial epithelial cells; actives raise or lower the signal. In a few lines: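 ELISA read-out of PAI-1 from human bronchial epithelial primary cells, 24 h post-dosing; bidirectional curve fit vs DMSO baseline, gain or loss of signal scored.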

Read-out in assay [17]: urokinase plasminogen activator (uPA), PLAU (gene 5328)
Briefly: BSK_BE3C_uPA: BioMAP Diversity Plus: BE3C Assay for urokinase plasminogen activator (uPA) Biomarker Activity (AID 2283038).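 Further: uPA protein level quantified by ELISA in cell cultures; uPA read one day after compound addition.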 The note with it: primary human bronchial epithelial cells; actives raise or lower the signal. An outline of the steps:
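ELISA for uPA on human primary bronchial epithelial cultures 24 h post-treatment, gain or loss against DMSO. Parallel SRB staining (0.1% after 10% TCA fixation, 560 nm) assessed overt cytotoxicity.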

Read-out in assay [18]: Urokinase-type plasminogen activator receptor (uPAR), PLAUR (gene 5329)
Briefly: BSK_BE3C_uPAR: BioMAP Diversity Plus: BE3C Assay for Urokinase-type plasminogen activator receptor (uPAR) Biomarker Activity (AID 2283039).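 Further: uPAR protein level measured by ELISA on the cells; cells exposed to compound for one day before measurement.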 The conditions noted are these: primary human bronchial epithelial cells; actives raise or lower the signal. An outline of the steps: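 ELISA readout of uPAR on human lung primary bronchial epithelial cells, 24 h post-dosing. Bidirectional curve fit relative to DMSO vehicle baseline; gain or loss of signal both scored.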

Assay [19] in a line: BSK_3C_Vis: BioMAP Diversity Plus: 3C Assay for Morphology Visualization (AID 2283025).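 Further: fitted both ways so gain or loss versus DMSO counts.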 The conditions noted are these: primary human endothelial cells (HUVEC). In a few lines: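 HUVEC, 3C system; light microscopy of morphology at 24 h post-dose. Bidirectional fit vs DMSO baseline. Secondary readout, background-control function.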
Read-out in assay [20]: Transforming growth factor beta 1 (TGFb1), TGFB1 (gene 7040)
Briefly: BSK_BE3C_TGFb1: BioMAP Diversity Plus: BE3C Assay for Transforming growth factor beta 1 (TGFb1) Biomarker Activity (AID 2283036;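 further: TGF-b1 protein level measured by ELISA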). The note with it: primary human bronchial epithelial cells; actives raise or lower the signal. In a few lines:
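Read-out: ELISA for TGF-b1 in primary human bronchial epithelial cultures, 24 h post-dose. Bidirectional curve fitting vs DMSO control; gain or loss of signal both scored.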

The AC50 is the concentration at which the activity in the assay is half-maximal.

“And” between values parts separate entries of the source, which are not always exact repeats. Identical values can stand only once. Inconclusive results are not listed. More than one record can exist for a structure, and the calls need not agree. The source made the active and inactive calls. How the source made its calls, unless noted: active means hit-call score of the fitted dose curve at least 0.9, where 1 is the maximum; inactive means score below 0.9.

human Vitamin D Receptor (VDR), VDR (gene 7421), sequence (P11473 whole entry, looked up, the tested form may be a part): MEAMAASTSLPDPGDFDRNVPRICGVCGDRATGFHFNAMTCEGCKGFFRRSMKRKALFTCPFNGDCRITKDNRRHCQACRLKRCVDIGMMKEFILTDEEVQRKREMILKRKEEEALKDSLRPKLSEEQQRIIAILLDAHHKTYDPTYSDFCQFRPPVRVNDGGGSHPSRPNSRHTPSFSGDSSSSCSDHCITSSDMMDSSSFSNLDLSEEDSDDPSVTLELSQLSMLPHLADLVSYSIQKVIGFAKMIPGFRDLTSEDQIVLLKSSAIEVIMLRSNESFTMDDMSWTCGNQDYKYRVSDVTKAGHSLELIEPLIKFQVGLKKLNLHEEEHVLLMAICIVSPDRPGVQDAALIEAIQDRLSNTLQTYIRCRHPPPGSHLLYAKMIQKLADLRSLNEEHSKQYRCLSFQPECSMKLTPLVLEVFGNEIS

Consider `O=C(Cl)C(F)(F)C(F)(F)C(F)(F)C(F)(F)C(F)(F)C(F)(F)C(F)(F)F`, for which the result in [1], in [2], in [3], in [4], in assay [5] and in [6] was inactive. The result in assay [7], in assay [8], in assay [9], in assay [10], in assay [11] and in assay [12] was inactive. In addition, the result in [13], in assay [14], in assay [15], in assay [16], in [17] and in assay [18] was inactive. Further, the AC50 in [5] was 6 µM (active) and 24 µM (active); in assay [14], 19.8 µM (active).
On to `CCOC(=O)CC(=O)C(F)(F)C(F)(F)F`, for which the result in assay [1], in [2], in assay [3], in assay [4], in [5] and in assay [6] was inactive. Further, the outcome in assay [7], in [8], in assay [9], in assay [10], in assay [11] and in [12] was inactive. Further, the outcome in [13], in [14], in assay [15], in [16], in assay [17] and in [18] was inactive. Also, in [10], the AC50 was 15.1 µM (active).
In the case of `CCN(CC)c1ccc(C=O)cc1`, the result in [1], in assay [2], in [3], in assay [4], in [5] and in assay [19] was inactive. The result in assay [6], in [7], in assay [8], in assay [9], in assay [10] and in assay [11] was inactive. Also, the outcome in assay [12], in [13], in [14], in assay [15], in [20] and in assay [16] was inactive. The result in assay [17] and in assay [18] was inactive.
On to `CN(C(=O)C(F)(F)C(F)(F)C(F)(F)F)[Si](C)(C)C`, for which the result in assay [1], in assay [2], in assay [3], in assay [4], in assay [5] and in assay [6] was inactive. Also, the outcome in assay [7], in assay [8], in assay [9], in assay [10], in [11] and in [12] was inactive. Besides, the result in assay [13], in assay [14], in assay [15], in assay [16], in assay [17] and in assay [18] was inactive.
Regarding `C[Si](Cl)(Cl)CCC(F)(F)C(F)(F)C(F)(F)C(F)(F)C(F)(F)C(F)(F)F`, the outcome in assay [1], in [2], in assay [3], in assay [4], in [5] and in assay [6] was inactive. Besides, the result in assay [7], in assay [8], in assay [9], in assay [10], in assay [11] and in assay [12] was inactive. The outcome in assay [13], in assay [14], in [15], in assay [16], in assay [17] and in [18] was inactive. Further, the half-maximal activity concentration (AC50) in assay [10] was 0.0248 µM (active).
In the case of `O=C(O)C(F)(F)C(F)(F)C(F)(F)C(=O)O`, the result in [1], in [2], in [3], in [4], in assay [5] and in assay [6] was inactive. Further, the result in assay [7], in assay [8], in assay [9], in assay [10], in assay [11] and in [12] was inactive. Besides, the outcome in [13], in assay [14], in assay [15], in [16], in assay [17] and in [18] was inactive.

The record behind these values is PubChem BioAssay (EPA / NIEHS).
